Reference: PubChem BioAssay (Tox21)
Inconclusive results are not listed. A number with no mark means an inactive call. Calls of active or inactive are those of the source. Unless noted, calls come from the whole dose curve.

assay: cAMP Responsive Elements (CRE) small molecule agonists, cell-based qHTS assay (AID 1963590); conditions: CRE-bla HEK293T, beta-lactamase FRET ratio, 3 h; series mostly up to 92.4 µM; activation: at the top concentration
Summary of the method: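 Cells carrying a CRE-driven beta-lactamase reporter (HEK 293T) are seeded, incubated overnight (18 h), and treated with test compounds for 3 h at 37 C; reporter activity is then detected with a FRET substrate after 2 h at room temperature.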
% is set by controls: 0 for no effect and ±100 for the full control effect.

Structure (SMILES)	activation
COc1ccc(-c2cc(=S)ss2)cc1	-4.08% [at 42.5 µM]
O=C(CCCCCCC(=O)Nc1ccccc1)NO	11.2% [at 42.5 µM]
c1cc(CN2CCCCC2)cc(OCCCNc2nc3ccccc3s2)c1	1.09% [at 42.5 µM]
O=C(OC[C@H]1O[C@@H](OC(=O)c2cc(O)c(O)c(OC(=O)c3cc(O)c(O)c(O)c3)c2)[C@H](OC(=O)c2cc(O)c(O)c(OC(=O)c3cc(O)c(O)c(O)c3)c2)[C@@H](OC(=O)c2cc(O)c(O)c(OC(=O)c3cc(O)c(O)c(O)c3)c2)[C@@H]1OC(=O)c1cc(O)c(O)c(OC(=O)c2cc(O)c(O)c(O)c2)c1)c1cc(O)c(O)c(OC(=O)c2cc(O)c(O)c(O)c2)c1	4.01% [at 19 µM]
N[C@@H](C(=O)N[C@@H]1C(=O)N2C(C(=O)O)=C(Cl)CS[C@H]12)c1ccccc1	-0.664% [at 8.39 µM]
CCN(CC)c1ccc(C(=C2C=CC(=[N+](CC)CC)C=C2)c2cc(S(=O)(=O)O)ccc2S(=O)(=O)[O-])cc1	0.135% [at 42.5 µM]
O=C1Cc2cc(CCN3CCN(c4nsc5ccccc45)CC3)c(Cl)cc2N1	3.35% [at 42.5 µM]
CCCCCCCC/C=C/CCCCCCCC1=NCCN1CCO	4.92%
CC1=NN(c2cc(Cl)c(S(=O)(=O)O)cc2Cl)C(=O)C1N=Nc1ccc(S(=O)(=O)O)cc1 (stereo unspecified)	0.18%
C(=C(c1ccccc1)c1ccccc1)c1ccccc1	7.29%
CC1=NN(c2ccc(S(=O)(=O)O)cc2)C(=O)C1N=Nc1ccccc1 (stereo unspecified)	-0.052%
Nc1ccc(N)c2c1C(=O)c1ccccc1C2=O	-2.33%
Cc1c(C(=O)NN2CCCCC2)nn(-c2ccc(Cl)cc2Cl)c1-c1ccc(Cl)cc1	-0.489% [at 42.5 µM]
CC(COc1ccc(C(C)(C)C)cc1)OS(=O)OCCCl (stereo unspecified)	0.28%
c1ccc(-c2ccc(C(c3ccccc3)n3ccnc3)cc2)cc1 (stereo unspecified)	9.33% [at 42.5 µM]
Cc1onc(-c2c(Cl)cccc2Cl)c1C(=O)N[C@@H]1C(=O)N2[C@@H]1SC(C)(C)[C@@H]2C(=O)O	-2.83% [at 42.5 µM]
Cc1ccc(N/N=c2\c(=O)cc/c(=N\Nc3ccc(S(=O)(=O)O)cc3)c2=O)c(C)c1	-1.2%

assay: cAMP Responsive Elements (CRE) small molecule antagonists, cell-based qHTS assay (AID 1963591; active = well fitted inhibition curve with a large enough effect in the signal ratio in the repeat runs, not every such curve was filed as active; the % refers to the signal ratio; note: potency is the fitted concentration of half-maximal effect); conditions: CRE-bla HEK293T, beta-lactamase FRET ratio; series mostly up to 92.4 µM; activity change, negative = inhibition: at the top concentration
Summary of the method: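 Cells (CRE-bla HEK 293T, DMEM with 10% dialyzed FBS and 25 mM HEPES) are seeded and incubated 18 h. Compounds are added with NKH477 agonist at 0.25 uM final for 3 h, then FRET substrate for 2 h.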

Structure (SMILES)	activity change, negative = inhibition	Potency
COc1ccc(-c2cc(=S)ss2)cc1	0.0985% [at 42.4 µM]	
COc1cc(Nc2c(C#N)cnc3cc(OCCCN4CCN(C)CC4)c(OC)cc23)c(Cl)cc1Cl	-12.8% [at 42.4 µM]	
N[C@@H](C(=O)N[C@@H]1C(=O)N2C(C(=O)O)=C(Cl)CS[C@H]12)c1ccccc1	-10.2% [at 8.39 µM]	
Cc1cccc(O)c1N	5.56%	
CCN(CC)c1ccc(C(=C2C=CC(=[N+](CC)CC)C=C2)c2cc(S(=O)(=O)O)ccc2S(=O)(=O)[O-])cc1	0.817% [at 42.4 µM]	
COc1ccccc1OCCNCC(O)COc1cccc2[nH]c3ccccc3c12 (stereo unspecified)	-7.31% [at 42.4 µM]	
CC1=NN(c2cc(Cl)c(S(=O)(=O)O)cc2Cl)C(=O)C1N=Nc1ccc(S(=O)(=O)O)cc1 (stereo unspecified)	10.8%	
CN(C)CC/C=C1\c2ccccc2Sc2ccc(Cl)cc21	-19.6% [at 42.4 µM]	
C(=C(c1ccccc1)c1ccccc1)c1ccccc1	-0.0269%	
CCCCCCCCNC(C)C(O)c1ccc(SC(C)C)cc1 (stereo unspecified)		23.7 µM (active)
CC1=NN(c2ccc(S(=O)(=O)O)cc2)C(=O)C1N=Nc1ccccc1 (stereo unspecified)	-2.56%	
COc1cc([N+](=O)[O-])ccc1N	-22.1%	
Cc1c(C(=O)NN2CCCCC2)nn(-c2ccc(Cl)cc2Cl)c1-c1ccc(Cl)cc1	3.1% [at 42.4 µM]	
CC(C)C(OC(=O)c1ccccc1)C(C)(C)COC(=O)c1ccccc1 (stereo unspecified)	17.7%	
O=C1CCCCCN1SSN1CCCCCC1=O	-9.33%	
CC(COc1ccc(C(C)(C)C)cc1)OS(=O)OCCCl (stereo unspecified)		43.5 µM (active)
Cc1onc(-c2c(Cl)cccc2Cl)c1C(=O)N[C@@H]1C(=O)N2[C@@H]1SC(C)(C)[C@@H]2C(=O)O	-7.25% [at 42.4 µM]	
Cc1ccc(N/N=c2\c(=O)cc/c(=N\Nc3ccc(S(=O)(=O)O)cc3)c2=O)c(C)c1	-1.03%	
CCCCC(CC)CN1CN(CC(CC)CCCC)CC(C)(N)C1 (stereo unspecified)	9.32% [at 42.4 µM]	
